Source: PubChem BioAssay (Tox21)
Where “and” joins values, the source holds several entries; their conditions need not be identical. Equal values may be shown once. Records with an inconclusive call do not appear. Entries that show only a call come without a potency. Some compounds were tested as several samples or in several runs, with calls that do not always agree. Calls of active or inactive are those of the source. Unless noted, calls come from the whole dose curve.

Assays:
[1] = qHTS assay to identify small molecule agonists of the vitamin D receptor (VDR) signaling pathway - cell viability counter screen (AID 743224; active = well fitted curve in the direction sought with a large enough effect in the repeat runs; an effect the other way counts as inactive or inconclusive; note: nearly all actives have a fitted effect of over 50% in size; note: potency is the fitted concentration of half-maximal effect)
In short: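 Luminescence from CellTiter-Glo, read after 30 min at room temperature, reports viability of VDR-bla cells treated with compounds for 16 h at 37C in the wells used for the beta-lactamase FRET read.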

[2] = qHTS assay to identify small molecule antagonists of the vitamin D receptor (VDR) signaling pathway - cell viability counter screen (AID 743225; active = well fitted curve in the direction sought with a large enough effect in the repeat runs; an effect the other way counts as inactive or inconclusive; note: nearly all actives have a fitted effect of over 50% in size; note: potency is the fitted concentration of half-maximal effect)
In short: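 Cytotoxicity toward the VDR-bla HEK 293T line was scored by ATP-based CellTiter-Glo luminescence, read in the wells already used for the beta-lactamase readout after 16 h compound treatment under 3 nM 1-alpha,25-dihydroxyvitamin D3 stimulation.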

[3] = qHTS assay to identify small molecule agonists of the NFkB signaling pathway (AID 1159509; active = well fitted curve in the direction sought with a large enough effect in the signal ratio in the repeat runs, not every such curve was filed as active; the % refers to the signal ratio; note: series mostly up to about 61 µM)
In short: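 ME-180 NFkB-bla, 2,000 cells/well, overnight plating; cpd pinned in DMSO, 5 h 37 C; B/G FRET substrate 1.5 h RT; ex 405, em 460/530 nm.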

[4] = qHTS assay to identify small molecule agonists of the NFkB signaling pathway - cell viability counter screen (AID 1159515); note: nearly all actives have a fitted effect of over 55% in size; note: potency is the fitted concentration of half-maximal effect
In short: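 Luminescence from CellTiter-Glo (30 min, room temperature) gives viability, measured in the same wells as the beta-lactamase reporter read. Cells were NFkB-bla ME-180, 2,000 per well, treated 5 hr with compounds.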

[5] = qHTS assay to identify small molecule agonists of the endoplasmic reticulum stress response signaling pathway - cell viability counter screen (AID 1159517);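 note: HeLa cells carrying an ER stress response element beta-lactamase reporter; series mostly up to about 61 µM; nearly all actives have a fitted effect of over 50% in size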
In short: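 CellTiter-Glo was added to wells already read for beta-lactamase FRET, and luminescence was recorded 30 min later. Cells: ESRE-bla HeLa, 1,500 per well, compound exposure 5 hr at 37 C.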

[6] = qHTS assay to identify small molecule antagonists of the retinoid-related orphan receptor gamma (ROR-gamma) signaling pathway - cell viability counter screen (AID 1159520; active = well fitted curve in the direction sought with a large enough effect in the repeat runs; an effect the other way counts as inactive or inconclusive; note: nearly all actives have a fitted effect of over 50% in size; note: potency is the fitted concentration of half-maximal effect)
In short: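 Tet-on ROR gamma CHO cells (1,000/well) were plated 4 hr, given compounds in DMSO for 2 hr at 37 C, then induced with 1 uM final doxycycline for 16 hr. Viability was read as ATP by CellTiter-Glo luminescence after 30 min.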

[7] = qHTS assay to identify small molecule agonists of the AP-1 signaling pathway (AID 1159526)
[8] = target: Nuclear receptor ROR-gamma (Homo sapiens) (UniProt P51449); assay: qHTS assay to identify small molecule antagonists of the retinoid-related orphan receptor gamma (ROR-gamma) signaling pathway (AID 1159521; active = well fitted curve in the direction sought with a large enough effect in the repeat runs; an effect the other way counts as inactive or inconclusive; note: nearly all actives have a fitted effect of over 50% in size; note: potency is the fitted concentration of half-maximal effect)
In short: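 Readout: ONE-Glo luciferase luminescence, 30 min at room temperature. System: Tet-on RORγ CHO, RORE-LUC. Sequence: compound 2 h, doxycycline 1 uM final, 16 h at 37 C.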

[9] = qHTS assay to identify small molecule agonists of the AP-1 signaling pathway - cell viability counter screen (AID 1159525); note: nearly all actives have a fitted effect of over 55% in size
In short: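 ME-180 AP-1-bla, 2500 cells/well, Opti-MEM + 0.5% dialyzed FBS; overnight 37 °C; cpd 15-pt titration, 5 h 37 °C; CellTiter-Glo 30 min RT; luminescence read; normalised to TOAB and DMSO controls.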

[10] = qHTS assay to identify small molecule agonists of the endoplasmic reticulum stress response signaling pathway (AID 1159516; active = well fitted activation curve with a large enough effect in the signal ratio in the repeat runs, not every such curve was filed as active; the % refers to the signal ratio)
In short: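 Read-out is beta-lactamase cleavage of a FRET substrate (405 nm excitation; 460 and 530 nm emissions) in ESRE-bla HeLa cells after a 5 hr compound exposure at 37 C. Substrate incubation ran 2 hr at room temperature.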

ClCc1cccc(Cl)c1
Potency [1]: inactive
Potency [2]: inactive
outcome [3]: inactive
Potency [4]: inactive
Potency [5]: inactive
Potency [6]: inactive
outcome [7]: inactive

O=C(NC(=O)c1c(F)cccc1F)Nc1ccc(OC(F)(F)C(F)OC(F)(F)F)c(Cl)c1 (stereo unspecified)
Potency [1]: inactive
Potency [2]: inactive
outcome [3]: inactive
Potency [4]: inactive
Potency [6]: inactive
Potency [8]: inactive
Potency [9]: inactive
outcome [7]: inactive

II
Potency [1]: inactive
Potency [2]: inactive
outcome [3]: inactive
Potency [4]: inactive
Potency [5]: inactive
Potency [6]: 30.6 µM (active)

C/C(=C\c1ccccc1)[N+](=O)[O-]
Potency [1]: 24.5 µM (active)
outcome [3]: inactive
Potency [4]: 54.9 µM (active)
Potency [6]: 27.3 µM (active)
Potency [8]: 19.3 µM (active)
Potency [9]: inactive

CC(=O)[C@H]1CC[C@H]2[C@@H]3CC[C@H]4C[C@](C)(O)CC[C@]4(C)[C@H]3CC[C@]12C
Potency [1]: inactive
Potency [2]: inactive
outcome [3]: inactive
Potency [4]: inactive
Potency [5]: inactive
Potency [6]: inactive
Potency [9]: inactive

CCCCC(O)(Cn1cncn1)c1ccc(Cl)cc1Cl (stereo unspecified)
Potency [1]: 48.9 µM (active)
Potency [2]: 54.9 µM (active)
outcome [3]: inactive
Potency [4]: inactive
Potency [5]: inactive
Potency [8]: 54.4 µM (active)

CCOC(=O)C(Cl)C(C)=O (stereo unspecified)
Potency [1]: inactive
outcome [3]: inactive
Potency [4]: inactive
Potency [6]: inactive
Potency [8]: inactive
Potency [9]: inactive
outcome [7]: inactive

O=C(O)c1ccccc1C(=O)Nc1cccc2ccccc12
Potency [1]: inactive
Potency [2]: inactive
outcome [3]: inactive
Potency [4]: inactive
Potency [5]: inactive
Potency [6]: inactive
Potency [9]: inactive

Cc1cc(=O)[nH]o1
Potency [1]: inactive
outcome [3]: inactive
Potency [4]: inactive
Potency [6]: inactive
Potency [8]: inactive
Potency [9]: inactive
outcome [7]: inactive

Cl/C=C\Cl
Potency [1]: inactive
Potency [2]: inactive
outcome [3]: inactive
Potency [4]: inactive
Potency [6]: inactive
Potency [8]: inactive
Potency [9]: inactive
outcome [7]: inactive

C(=NC1CCCCC1)=NC1CCCCC1
Potency [1]: inactive and 24.5 µM (active)
Potency [2]: inactive
outcome [3]: inactive
Potency [4]: inactive
Potency [5]: inactive
Potency [8]: inactive
Potency [9]: inactive
outcome [7]: inactive

NS(=O)(=O)C(F)(F)C(F)(F)C(F)(F)C(F)(F)C(F)(F)C(F)(F)C(F)(F)C(F)(F)F
Potency [1]: 49 µM (active)
outcome [3]: inactive
Potency [4]: inactive
Potency [6]: inactive
Potency [8]: 54.5 µM (active)
Potency [9]: inactive
outcome [7]: inactive

CC(C)(Cl)[N+](=O)[O-]
Potency [1]: inactive
Potency [2]: inactive
outcome [3]: inactive
Potency [4]: inactive
Potency [6]: inactive
Potency [8]: inactive
Potency [9]: inactive
outcome [7]: inactive

CC(c1ccc(O)cc1)(c1ccc(O)cc1)c1ccc(O)cc1
Potency [2]: inactive
outcome [3]: inactive
Potency [4]: inactive
Potency [5]: inactive
Potency [6]: inactive

O=C(NC(=O)c1c(F)cccc1F)Nc1cc(Cl)c(Oc2ncc(C(F)(F)F)cc2Cl)c(Cl)c1
outcome [3]: inactive
Potency [4]: inactive
Potency [5]: inactive
Potency [8]: 20.8 µM (active)
Potency [9]: inactive

CN1C(=O)C(O)N=C(c2ccccc2)c2cc(Cl)ccc21 (stereo unspecified)
Potency [1]: inactive
outcome [3]: inactive
Potency [4]: inactive
Potency [6]: inactive
Potency [8]: inactive
Potency [9]: inactive
outcome [7]: inactive

CCCC(Cn1cncn1)c1ccc(Cl)cc1Cl (stereo unspecified)
Potency [1]: inactive
Potency [2]: inactive
outcome [3]: inactive
Potency [4]: inactive
Potency [5]: inactive
Potency [9]: inactive

CCCCCCCCCC(=O)O[C@H]1CC[C@H]2[C@@H]3CCC4=CC(=O)CC[C@@H]4[C@H]3CC[C@]12C
Potency [2]: inactive
outcome [3]: inactive
Potency [4]: inactive
Potency [5]: inactive
Potency [9]: inactive
outcome [7]: inactive

CCCCN=C=O
Potency [1]: inactive
Potency [2]: inactive
outcome [3]: inactive
Potency [4]: inactive
Potency [6]: inactive
Potency [8]: inactive
Potency [9]: inactive
outcome [7]: inactive

CN(C)c1ccc(N(C)C)cc1
Potency [2]: inactive
outcome [3]: inactive
Potency [4]: inactive
Potency [6]: inactive
Potency [8]: inactive
Potency [9]: inactive

Nc1ccc([N+](=O)[O-])cc1[N+](=O)[O-]
Potency [1]: inactive
Potency [2]: inactive
outcome [3]: inactive
Potency [4]: inactive
Potency [5]: inactive
Potency [9]: inactive
outcome [7]: inactive

COC1=CC(=O)O[C@@H](CCc2ccccc2)C1
Potency [1]: inactive
Potency [2]: inactive
outcome [3]: inactive
outcome [10]: inactive
Potency [5]: inactive
Potency [6]: inactive
Potency [8]: inactive
Potency [9]: inactive
outcome [7]: inactive
